# Laboratory results published in ChEMBL document CHEMBL1157539, “Thousands of chemical starting points for antimalarial lead identification” (Nature, 2010).
# “And” between values parts separate entries of the source, which are not always exact repeats. Equal values may be shown once.
# What was measured:
# Format in all cases: functional
# Plasmodium falciparum [1] = test: GSK_TCMDC: Inhibition of Plasmodium falciparum 3D7 in whole red blood cells, using parasite LDH activity as an index of growth. Test compounds present at 2uM
# Plasmodium falciparum [2] = test: GSK_TCMDC: Inhibition of Plasmodium falciparum Dd2 in whole red blood cells, using parasite LDH activity as an index of growth. Test compounds present at 2uM
# HepG2 = test: GSK_TCMDC: Percent inhibition of human HepG2 cell line. Test compounds present at 10uM.
SMILES,Inhibition (Plasmodium falciparum [1]) [%],Inhibition (Plasmodium falciparum [2]),Inhibition (HepG2)
CCC(C)CN1CCC(N(C)c2cc(NC(=O)c3ccc(F)cc3)ccn2)CC1.O=C(O)C(F)(F)F (stereo not given),93,32%,4%
O=C(/C=C/c1ccc(Cl)c(Cl)c1)N1CCC(CN2CCC(c3c[nH]c4cc(C(F)(F)F)ccc34)CC2)CC1,99,38%,6%
CC[C@H]1CN2CC[C@@H]1C[C@H]2[C@H](O)c1ccnc2ccc(OC)cc12,100,61%,0%
CC(Cc1ccc(OCCOc2ccccc2)cc1)NCC(O)c1cccc(Cl)c1 (stereo not given),99,99%,12%
CC[C@H]1CN2CC[C@@H]1C[C@H]2[C@H](O)c1cc[n+]([O-])c2ccc(OC)cc12,95,1%,0%
CN1CCC(N(C)c2nccc(N3CCN(Cc4cncn4Cc4ccccc4)CC3)n2)CC1,100,100%,15%
CCCCCSc1cc(O)c(C(CNC)C(C)C)cc1OC.O=C(O)/C=C\C(=O)O (stereo not given),100,99%,5%
CC(C)CNCc1cccc(-c2cccc(CN(C(=O)Nc3ccccc3)C3CCN(Cc4ccccc4)CC3)c2)c1.O=C(O)C(F)(F)F,100,89%,31%
O=C(c1cc(C(=O)NCc2ccc(Cl)cc2)c(=O)n(Cc2ccc(Cl)cc2)c1)c1cc(F)ccc1O,93,2%,7%
Cn1nc(-c2ccc(S(=O)(=O)N3CCC(CN4CCC(c5c[nH]c6ccccc56)CC4)CC3)s2)cc1C(F)(F)F,93,48%,16%
Oc1ccc(CN2CCN(CCOC(c3ccccc3)c3ccc(Cl)cc3)CC2)cc1Cl (stereo not given),98,97%,11%
COc1ccc(C=CC(=O)NC2CCC(CN3CCC(c4c[nH]c5ccccc45)CC3)CC2)cc1 (stereo not given),100,61% and 60%,13% and 30%
COC(=O)CN(C(=O)/C=C/c1ccc(Cl)c(Cl)c1)C1CCC(CN2CCC(c3c[nH]c4ccccc34)CC2)CC1 (stereo not given),100,69%,31%
CN1CC=C(c2c[nH]c3ccc(Oc4ccccc4)cc23)CC1.O=C(O)C(=O)O,98,98%,40%
Br.COc1ccc(C[C@@H](C)NC[C@H](O)c2cccc(Cl)c2)cc1F,88,76%,2%
COc1ccc(NC(=S)NC(NC(=O)CF)C(Cl)(Cl)Cl)cc1[N+](=O)[O-] (stereo not given),97,0%,66%
COC(=O)c1ccc(CC(C)NCC(O)c2cccc(Br)c2)cc1 (stereo not given),99,88%,0%
O=C(/C=C/c1ccc(Cl)c(Cl)c1)Nc1cccc(CN2CCC(c3c[nH]c4ccc(O)cc34)CC2)c1,100,90%,11%
CN(C)c1cccc(CCNCCc2c[nH]c3ccc(Cl)cc23)c1.O=C(O)C(=O)O,94,75%,19%
O=C(O)C(F)(F)F.O=C(c1cccs1)N(Cc1cccc(-c2ccc(CNC3CCCC3)cc2)c1)C1CCN(Cc2ccccc2)CC1,90,74%,20%
CCOC(=O)c1c(C)n(C2CCCCCC2)c2cc(Br)c(O)cc12,87,45%,0%
COC(=O)/C=C/C(=O)N[C@@H]1CC[C@@]2(O)[C@H]3Cc4ccc(O)c5c4[C@@]2(CCN3CC2CC2)[C@H]1O5.Cl,95,66%,9%
Cl.OC(CNC1CCCCCCC1)c1ccc(Cl)c(Cl)c1 (stereo not given),100,99%,17%
CN(C(=O)OCc1ccccc1)C1CCC(CCN2CCC3(CC2)C(=O)NCN3c2cccc(C(F)(F)F)c2)(c2ccccc2)CC1 (stereo not given),80,72%,19%
Cc1ccc(C)c(C=CC(=O)NC2CCC(CN3CCC(c4c[nH]c5ccccc45)CC3)CC2)c1 (stereo not given),100,55% and 80%,46% and 38%
COC(=O)/C=C/c1ccc(CC(C)NCC(O)c2cccc(C(F)(F)F)c2)cc1.Cl (stereo not given),97,93%,41%
COc1ccccc1CC(C)NCC(O)c1cccc(Cl)c1 (stereo not given),97,98%,13%
CN1CC=C(c2c[nH]c3ccc(Sc4ccccc4)cc23)CC1.O=C(O)/C=C/C(=O)O,98,99%,36%
NCc1ccc(-c2ccccc2CN(C(=O)Nc2ccccc2)C2CCN(Cc3ccccc3)CC2)cc1.O=C(O)C(F)(F)F,100,35%,36%
CNCCN(C)C(=O)Oc1c(Br)c(C)nc(C)c1-c1ccc(Oc2ccc(OC(F)(F)F)cc2)cc1.Cl,98,98%,19%
